According to PubChem BioAssay (Tox21):
Results filed as inconclusive are left out. The source made the active and inactive calls. Unless noted, the call rests on the fitted dose curve; in most records, active means well fitted curve in the direction sought with a large enough effect in the repeat runs; inconclusive means weak or mixed curves; inactive means no such curve, though single readings can be large; an effect the other way counts as inactive or inconclusive.

Tests used:
[1] = qHTS assay to identify small molecule antagonists of the thyroid receptor (TR) signaling pathway (AID 743065); further: nearly all actives have a fitted effect of over 55% in size; further: potency means the concentration at half of the fitted maximal effect
Summary of the method: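 Antagonism measured as loss of luciferase signal in GH3 cells stably carrying a TRE-luciferase reporter, co-treated with compound and T3 (1 nM final) for 23.5 h at 37 C. Viability was read in the same well by CellTiter-Fluor.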

[2] = tested on: thyroid hormone receptor (rat, GH3 cells); assay: qHTS assay to identify small molecule agonists of the thyroid receptor (TR) signaling pathway (AID 743066; calls by dose curve)
[3] = target: Estrogen receptor (Homo sapiens) (UniProt P03372); assay: qHTS assay to identify small molecule antagonists of the estrogen receptor alpha (ER-alpha) signaling pathway (AID 743069; active means well fitted curve in the direction sought with a large enough effect in the signal ratio in the repeat runs, not every such curve was filed as active; the % refers to the signal ratio)
Chain of Estrogen receptor (Homo sapiens) (P03372 whole entry, looked up): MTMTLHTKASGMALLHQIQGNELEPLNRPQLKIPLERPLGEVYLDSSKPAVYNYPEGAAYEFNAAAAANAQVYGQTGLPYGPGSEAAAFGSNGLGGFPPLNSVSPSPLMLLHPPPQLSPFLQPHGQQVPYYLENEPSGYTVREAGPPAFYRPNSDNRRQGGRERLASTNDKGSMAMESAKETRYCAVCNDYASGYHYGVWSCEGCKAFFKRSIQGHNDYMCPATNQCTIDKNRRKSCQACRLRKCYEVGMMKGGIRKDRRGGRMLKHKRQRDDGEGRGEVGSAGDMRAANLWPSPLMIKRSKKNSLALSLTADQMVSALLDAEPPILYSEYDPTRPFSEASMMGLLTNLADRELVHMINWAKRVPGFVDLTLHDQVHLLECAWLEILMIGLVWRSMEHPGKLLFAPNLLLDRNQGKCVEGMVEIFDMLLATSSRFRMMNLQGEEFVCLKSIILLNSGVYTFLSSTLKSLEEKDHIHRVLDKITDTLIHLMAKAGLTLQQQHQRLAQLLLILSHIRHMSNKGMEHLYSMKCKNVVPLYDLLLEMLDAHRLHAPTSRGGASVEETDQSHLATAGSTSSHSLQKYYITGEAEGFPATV
Summary of the method: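 ER-alpha-UAS-bla GripTite HEK293 line; 2% charcoal-stripped FBS overnight; plated, 4 hr 37C/5% CO2; cpd in DMSO + 17beta-estradiol, 18 hr 37C; LiveBLAzer B/G FRET substrate 2 hr RT; fluorescence intensity.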

[4] = qHTS assay to identify small molecule antagonists of the estrogen receptor alpha (ER-alpha) signaling pathway - cell viability counter screen (AID 743074; calls by dose curve;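 further: HEK293 cells carrying ER-alpha-UAS-bla reporter stimulated with 17beta-estradiol; nearly all actives have a fitted effect of over 45% in size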)
[5] = target: Estrogen receptor (Homo sapiens) (UniProt P03372); assay: qHTS assay to identify small molecule agonists of the estrogen receptor alpha (ER-alpha) signaling pathway (AID 743075; calls by dose curve;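 further: HEK293 GripTite cells with ER-alpha and UAS-driven beta-lactamase reporter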)
[6] = target: Estrogen receptor (Homo sapiens) (UniProt P03372); assay: qHTS assay to identify small molecule agonists of the estrogen receptor alpha (ER-alpha) signaling pathway using the BG1 cell line (AID 743079); further: nearly all actives have a fitted effect of over 20% in size
[7] = qHTS assay to identify small molecule antagonists of the estrogen receptor alpha (ER-alpha) signaling pathway using the BG1 cell line (AID 743080; calls by dose curve;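 further: BG1 cells stimulated with 17beta-estradiol alongside compound; series mostly up to about 70 µM; nearly all actives have a fitted effect of over 25% in size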)
Summary of the method: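 Luciferase inhibition measured with ONE-Glo after 30 min at RT in BG1Luc4E2 cells given test compounds and 17beta-estradiol for 21.5 h at 37 C; CellTiter-Fluor viability read in the same wells beforehand.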

[8] = qHTS assay to identify small molecule antagonists of the estrogen receptor alpha (ER-alpha) signaling pathway using the BG1 cell line - cell viability counter screen (AID 743081);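 further: compound given together with 17beta-estradiol as the ER stimulus; series mostly up to about 70 µM; nearly all actives have a fitted effect of over 45% in size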
Aromatase (Homo sapiens) = Aromatase (Homo sapiens) (UniProt P11511); assay: qHTS assay to identify aromatase inhibitors (AID 743083); further: nearly all actives have a fitted effect of over 55% in size; further: potency means the concentration at half of the fitted maximal effect
Chain of Aromatase (Homo sapiens) (P11511 whole entry, looked up): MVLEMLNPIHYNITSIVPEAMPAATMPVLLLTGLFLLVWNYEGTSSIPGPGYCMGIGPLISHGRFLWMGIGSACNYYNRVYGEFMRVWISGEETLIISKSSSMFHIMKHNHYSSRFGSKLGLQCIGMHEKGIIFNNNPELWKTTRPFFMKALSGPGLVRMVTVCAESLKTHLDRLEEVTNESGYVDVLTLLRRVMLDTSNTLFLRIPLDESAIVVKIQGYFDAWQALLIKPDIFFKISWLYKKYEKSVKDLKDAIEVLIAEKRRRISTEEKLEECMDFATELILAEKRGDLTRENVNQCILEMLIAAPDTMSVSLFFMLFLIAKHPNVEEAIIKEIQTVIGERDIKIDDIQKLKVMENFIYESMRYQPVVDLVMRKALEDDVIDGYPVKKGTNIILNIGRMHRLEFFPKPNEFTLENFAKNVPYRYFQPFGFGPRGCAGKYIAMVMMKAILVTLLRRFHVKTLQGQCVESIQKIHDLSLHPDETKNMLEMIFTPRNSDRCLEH

[9] = qHTS assay to identify aromatase inhibitors - cell viability counter screen (AID 743084);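 further: cells stimulated with testosterone during compound exposure; nearly all actives have a fitted effect of over 55% in size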; further: potency means the concentration at half of the fitted maximal effect
[10] = target: Aryl hydrocarbon receptor (Homo sapiens) (UniProt P35869); assay: qHTS assay to identify small molecule that activate the aryl hydrocarbon receptor (AhR) signaling pathway (AID 743085); further: nearly all actives have a fitted effect of over 15% in size; further: potency means the concentration at half of the fitted maximal effect;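 on activation: HG2L7.5c1 human HepG2 liver cells with stably integrated DRE-driven firefly reporter; series mostly up to about 70 µM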
Chain of Aryl hydrocarbon receptor (Homo sapiens) (P35869 whole entry, looked up): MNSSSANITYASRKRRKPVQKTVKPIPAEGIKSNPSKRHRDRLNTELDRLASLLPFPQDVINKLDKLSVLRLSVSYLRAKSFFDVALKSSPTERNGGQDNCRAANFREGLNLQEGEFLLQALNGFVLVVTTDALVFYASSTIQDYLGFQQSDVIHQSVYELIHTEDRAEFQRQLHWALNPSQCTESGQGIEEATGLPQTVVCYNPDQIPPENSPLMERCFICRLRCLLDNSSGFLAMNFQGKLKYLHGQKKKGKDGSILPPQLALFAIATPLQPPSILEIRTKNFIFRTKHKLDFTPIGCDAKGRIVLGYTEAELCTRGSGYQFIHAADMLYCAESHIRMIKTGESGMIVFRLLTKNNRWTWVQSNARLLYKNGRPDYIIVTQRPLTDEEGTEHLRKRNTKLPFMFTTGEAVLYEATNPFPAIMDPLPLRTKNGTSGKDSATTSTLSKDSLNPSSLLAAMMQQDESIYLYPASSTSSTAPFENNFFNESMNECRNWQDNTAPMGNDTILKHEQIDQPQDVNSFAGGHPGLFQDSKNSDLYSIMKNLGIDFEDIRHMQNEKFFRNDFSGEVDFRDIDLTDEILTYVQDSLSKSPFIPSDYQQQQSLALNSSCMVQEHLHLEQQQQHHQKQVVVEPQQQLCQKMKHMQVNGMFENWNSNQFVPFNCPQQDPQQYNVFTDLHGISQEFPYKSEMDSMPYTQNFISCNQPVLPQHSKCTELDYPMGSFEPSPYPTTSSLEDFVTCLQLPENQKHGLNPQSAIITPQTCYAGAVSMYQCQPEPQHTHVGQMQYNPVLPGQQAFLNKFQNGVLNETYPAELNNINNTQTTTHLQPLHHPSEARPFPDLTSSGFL
Summary of the method: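 HepG2 cells (HG2L7.5c1) stably carrying a firefly luciferase reporter driven by 20 dioxin responsive elements were exposed to compound for 24 h at 37C after a 5 h settling period; luminescence rise (ONE-Glo) indicated activation.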

[11] = qHTS assay to identify small molecule that activate the aryl hydrocarbon receptor (AhR) signaling pathway - cell viability counter screen (AID 743086);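 further: HepG2 liver cells carrying the AhR DRE luciferase reporter; series mostly up to about 70 µM; nearly all actives have a fitted effect of over 45% in size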
Summary of the method: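 Cytotoxicity counter screen: CellTiter-Fluor signal (30 min, 37 C) in 4000 HepG2 cells/well carrying the DRE-luciferase reporter, following 24 h compound exposure at 37 C.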

[12] = qHTS assay to identify small molecule antagonists of the peroxisome proliferator-activated receptor gamma (PPARg) signaling pathway - cell viability counter screen (AID 743194); further: nearly all actives have a fitted effect of over 55% in size; further: potency means the concentration at half of the fitted maximal effect
Summary of the method: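 Viability was measured as CellTiter-Glo luminescence in GeneBLAzer PPARg UAS-bla HEK293H cells. These cells had been exposed 17 h at 37 C to compounds together with rosiglitazone at 50 nM final, with the beta-lactamase readout taken in the same wells.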

[13] = qHTS assay for small molecule agonists of the antioxidant response element (ARE) signaling pathway - cell viability counter screen (AID 743203; calls by dose curve; further: nearly all actives have a fitted effect of over 55% in size)
Summary of the method: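 Cells (ARE-bla HepG2, 2,000/well) receive DMSO-dissolved compounds after a 5 hrs rest. Plates incubate 16 hrs at 37C/5% CO2. CellTiter-Glo luminescence is then recorded after 30 min at room temperature.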

[14] = qHTS assay for small molecule activators of the heat shock response signaling pathway - cell viability counter screen (AID 743209); further: nearly all actives have a fitted effect of over 50% in size; further: potency means the concentration at half of the fitted maximal effect
Summary of the method: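 Quantitative HTS format, Tox21 10K library. HeLa cells carrying an HSE-driven beta-lactamase reporter were treated 5 h at 37 C, then assessed for viability by CellTiter-Glo luminescence.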

[15] = target: Peroxisome proliferator-activated receptor gamma (Homo sapiens) (UniProt P37231); assay: qHTS assay to identify small molecule agonists of the peroxisome proliferator-activated receptor gamma (PPARg) signaling pathway (AID 743094; active means well fitted activation curve with a large enough effect in the signal ratio in the repeat runs, not every such curve was filed as active; the % refers to the signal ratio)
Chain of Peroxisome proliferator-activated receptor gamma (Homo sapiens) (P37231 whole entry, looked up): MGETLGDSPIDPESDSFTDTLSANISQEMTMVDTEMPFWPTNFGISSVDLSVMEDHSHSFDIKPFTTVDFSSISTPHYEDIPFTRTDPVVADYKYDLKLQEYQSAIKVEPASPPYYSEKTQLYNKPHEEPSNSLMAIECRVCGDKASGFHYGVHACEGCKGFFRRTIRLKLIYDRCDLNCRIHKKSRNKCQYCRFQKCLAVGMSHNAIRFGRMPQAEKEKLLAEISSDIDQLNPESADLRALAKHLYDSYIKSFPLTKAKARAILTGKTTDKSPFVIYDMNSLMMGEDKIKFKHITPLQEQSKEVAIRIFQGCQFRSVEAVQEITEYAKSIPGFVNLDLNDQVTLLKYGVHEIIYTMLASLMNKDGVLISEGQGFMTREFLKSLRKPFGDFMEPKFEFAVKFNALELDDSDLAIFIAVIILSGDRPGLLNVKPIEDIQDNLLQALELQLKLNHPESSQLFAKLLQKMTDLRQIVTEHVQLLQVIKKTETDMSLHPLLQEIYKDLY
Summary of the method: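 Stably transfected HEK293H cells (GeneBLAzer PPARg UAS-bla) were incubated with test substances for 17 h at 37C after a 5 h pre-incubation; beta-lactamase activity was then detected by FRET substrate fluorescence.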

[16] = qHTS assay for small molecule agonists of the antioxidant response element (ARE) signaling pathway (AID 743202; active means well fitted activation curve with a large enough effect in the signal ratio in the repeat runs, not every such curve was filed as active; the % refers to the signal ratio; further: potency means the concentration at half of the fitted maximal effect)
Summary of the method: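 Quantitative high-throughput format in HepG2 cells bearing an integrated ARE-beta-lactamase reporter. Compound exposure lasted 16 h at 37 C, and fluorescence was read 2 h after adding LiveBLAzer B/G substrate at room temperature.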

[17] = qHTS assay to identify small molecule antagonists of the thyroid receptor (TR) signaling pathway - cell viability counter screen (AID 743064); further: nearly all actives have a fitted effect of over 50% in size; further: potency means the concentration at half of the fitted maximal effect
Summary of the method: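 GH3.TRE-Luc rat pituitary cells carrying a TRE-luciferase reporter were treated with compound plus 1 nM T3 (final) for 23.5 h at 37 °C. Viability was then read in the same wells by CellTiter-Fluor fluorescence after a further 30 min.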

[18] = target: Peroxisome proliferator-activated receptor gamma (Homo sapiens) (UniProt P37231); assay: qHTS assay to identify small molecule antagonists of the peroxisome proliferator-activated receptor gamma (PPARg) signaling pathway (AID 743191; calls by dose curve; further: series mostly up to about 63 µM; nearly all actives have a fitted effect of over 30% in size)
Summary of the method: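 Beta-lactamase reporter under UAS control in HEK293H PPARg-bla cells; compound treatment 17 h at 37C. Read-out: fluorescence intensity after 1 h room-temperature incubation with LiveBLAzer B/G FRET substrate.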

[19] = qHTS assay for small molecule activators of the heat shock response signaling pathway (AID 743210; active means well fitted activation curve with a large enough effect in the signal ratio in the repeat runs, with a control signal flat, not every such curve was filed as active; the % refers to the signal ratio;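 further: HeLa cells with beta-lactamase reporter driven by heat shock elements; series mostly up to about 63 µM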)
Summary of the method: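 HeLa HSE-bla cells, overnight plating; cpd in DMSO 5 h, 37 C; LiveBLAzer B/G FRET substrate 2.5 h RT; fluorescence intensity read.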

Measured: Potency

Oc1ccc(O)c2c(O)cccc12
active: [10] 12.1 µM
not listed: [15] | [16] | [17] | [18] | [19]
inactive: all other assays above

CC(C)CCCC(C)CCO (configuration not stated)
not listed: [6] | [17] | [18] | [19]
inactive: all other assays above

C#CCOC(=O)[C@@H](C)Oc1ccc(Oc2ncc(Cl)cc2F)cc1
not listed: [1] | [2] | [3] | [12] | [16] | [18] | [19]
inactive: all other assays above

CN(C)C/C=C(/c1ccc(Br)cc1)c1cccnc1
active: [17] 10.6 µM
not listed: [1] | [3] | [5] | [6] | [7] | [8] | [11] | [19]
inactive: all other assays above

CC(=O)OCCc1ccccc1
not listed: [17]
inactive: all other assays above

O=S1(=O)N=C(O)c2ccccc21
inactive: [17] | [4] | [8] | Aromatase (Homo sapiens) | [9] | [11] | [12] | [16] | [13] | [14]

O=C(Cl)c1c(Cl)cccc1Cl
not listed: [12] | [17] | [18]
inactive: all other assays above

CC(C)(C)C(=O)OCOP(=O)(COCCn1cnc2c(N)ncnc21)OCOC(=O)C(C)(C)C
active: [16] 2.11 µM
not listed: [1] | [3] | [5] | [6] | [7] | [12] | [18]
inactive: all other assays above

O=C(O)Cc1cc(I)c(Oc2ccc(O)c(I)c2)c(I)c1
active: [12] 24.5 µM | [16] 15.4 µM
inactive: [17] | [4] | [8] | Aromatase (Homo sapiens) | [9] | [11] | [14]

O=[N+]([O-])c1cccc(Cl)c1Cl
not listed: [1] | [2] | [9] | [10] | [12]
inactive: all other assays above

COCCCCCCCCOCCC[Si](C)(O[Si](C)(C)C)O[Si](C)(C)C
inactive: [17] | [2] | [10] | [15]
active: Aromatase (Homo sapiens) 19.3 µM | [9] 30.6 µM | [14] 38.9 µM

C=CCCCCCC
not listed: [17] | [18] | [19]
inactive: all other assays above

Cc1cccc(OCCOc2cccc(C)c2)c1
not listed: [1] | [2] | [6] | [7] | [10]
inactive: all other assays above

COCCO
not listed: [1] | [2] | [18]
inactive: all other assays above

c1ccc(OCc2ccc(CCCN3CCOCC3)cc2)cc1
active: [1] 21.1 µM
not listed: [7] | [10] | [12] | [16] | [17] | [18]
inactive: all other assays above

O=S1(=O)c2cccc3cccc(c23)N1CCCN1CCN(c2ccc(F)cc2)CC1
inactive: [17] | [2] | [5] | [8] | Aromatase (Homo sapiens) | [11] | [15] | [18] | [12] | [13] | [14]

O=C(O)Cn1c(C(=O)Nc2nc(-c3ccccc3Cl)cs2)cc2ccccc21
active: [1] 26.6 µM | [16] 21.1 µM
not listed: [4] | [10] | [12] | [15] | [17] | [19]
inactive: all other assays above

CN(C)CCCNCCCN
not listed: [1] | [2] | [5] | [6] | [12] | [16] | [18]
inactive: all other assays above
